Source: PubChem BioAssay (EPA / NIEHS)
Inconclusive results are not listed. The source made the active and inactive calls. Rule for the calls, unless noted: active = hit-call score of the fitted dose curve at least 0.9, where 1 is the maximum; inactive = score below 0.9.

Tests used:
[1] = target: CCAAT/enhancer-binding protein beta (Homo sapiens) (UniProt P17676); experiment: ATG_C_EBP_CIS: Attagene CIS-FACTORIAL HepG2 Assay for human CCAAT/Enhancer Binding Protein (C/EBP) beta (AID 2282927); settings: HepG2 Attagene cis-factorial transcription factor reporter; actives raise or lower the signal
CCAAT/enhancer-binding protein beta (Homo sapiens), sequence (P17676 whole entry, looked up): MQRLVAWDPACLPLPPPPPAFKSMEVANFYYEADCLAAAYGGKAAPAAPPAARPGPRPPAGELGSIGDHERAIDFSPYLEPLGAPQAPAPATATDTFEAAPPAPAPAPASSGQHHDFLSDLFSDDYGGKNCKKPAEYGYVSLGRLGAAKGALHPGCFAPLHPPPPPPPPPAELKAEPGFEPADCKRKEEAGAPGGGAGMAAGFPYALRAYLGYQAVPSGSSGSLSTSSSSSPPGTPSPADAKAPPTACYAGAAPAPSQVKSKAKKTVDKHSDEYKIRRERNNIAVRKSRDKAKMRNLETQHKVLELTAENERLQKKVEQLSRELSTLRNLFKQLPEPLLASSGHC
Summary of the method: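 Following a 24 h incubation with test chemical, transfected HepG2 cells yielded RNA whose reporter transcripts were quantified by RT-PCR and fluorescent capillary electrophoresis, with DMSO serving as baseline for bidirectional fitting.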

[2] = ATG_CMV_CIS: Attagene CIS-FACTORIAL HepG2 Assay for human CMV (Internal Marker) (AID 2282928); settings: HepG2 CMV promoter reporter, transcription factor profiling; actives raise or lower the signal;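 note: endpoint acts as a background internal control marker rather than a target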
Summary of the method: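 Fluorescence intensity of RT-PCR-derived reporter fragments, resolved by capillary electrophoresis, gives the signal. HepG2 liver cells bearing transfected cis-element reporters were treated 24 h; activity in either direction was fit relative to DMSO-treated controls.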

[3] = target: Aryl hydrocarbon receptor (Homo sapiens) (UniProt P35869); experiment: ATG_Ahr_CIS: Attagene CIS-FACTORIAL HepG2 Assay for human Aryl Hydrocarbon Receptor (Ahr) (AID 2282930); settings: HepG2 AhR cis-factorial reporter transcription; actives raise or lower the signal
Aryl hydrocarbon receptor (Homo sapiens), sequence (P35869 whole entry, looked up): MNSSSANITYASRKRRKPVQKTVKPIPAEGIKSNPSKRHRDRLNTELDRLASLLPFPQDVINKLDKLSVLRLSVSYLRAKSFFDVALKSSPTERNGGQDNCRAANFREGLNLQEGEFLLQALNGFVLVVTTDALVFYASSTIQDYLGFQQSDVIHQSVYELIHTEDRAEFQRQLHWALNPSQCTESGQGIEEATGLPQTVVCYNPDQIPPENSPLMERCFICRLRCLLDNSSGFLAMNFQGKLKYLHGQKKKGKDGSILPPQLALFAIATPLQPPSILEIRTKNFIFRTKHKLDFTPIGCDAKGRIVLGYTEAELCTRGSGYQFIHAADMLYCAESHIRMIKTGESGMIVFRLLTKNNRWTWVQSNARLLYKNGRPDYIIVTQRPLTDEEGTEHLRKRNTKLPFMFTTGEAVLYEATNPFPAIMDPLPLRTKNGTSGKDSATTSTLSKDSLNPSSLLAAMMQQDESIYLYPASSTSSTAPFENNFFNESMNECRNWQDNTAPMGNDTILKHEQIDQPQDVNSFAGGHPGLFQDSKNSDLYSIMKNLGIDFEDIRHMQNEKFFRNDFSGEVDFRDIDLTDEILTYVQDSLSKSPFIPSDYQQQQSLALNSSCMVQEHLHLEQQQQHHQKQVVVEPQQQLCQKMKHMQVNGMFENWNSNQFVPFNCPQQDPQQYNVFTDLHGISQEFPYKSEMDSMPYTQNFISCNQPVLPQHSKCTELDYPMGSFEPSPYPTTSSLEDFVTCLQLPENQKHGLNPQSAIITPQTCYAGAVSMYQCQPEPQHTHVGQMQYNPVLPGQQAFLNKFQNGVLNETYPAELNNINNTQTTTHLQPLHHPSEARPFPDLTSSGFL
Summary of the method: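 Values derive from bidirectional fitting against DMSO negative control. Underlying signal: cis-element reporter mRNA in transiently transfected HepG2, harvested 24 h post-dose and measured by RT-PCR plus capillary electrophoresis.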

[4] = target: Hypoxia-inducible factor 1-alpha (Homo sapiens) (UniProt Q16665); experiment: ATG_HIF1a_CIS: Attagene CIS-FACTORIAL HepG2 Assay for human Hypoxia Inducible Factor 1 (HIF1A) (AID 2282951); settings: HepG2 Attagene cis-factorial HIF1a reporter transcription; actives raise or lower the signal
Hypoxia-inducible factor 1-alpha (Homo sapiens), sequence (Q16665 whole entry, looked up): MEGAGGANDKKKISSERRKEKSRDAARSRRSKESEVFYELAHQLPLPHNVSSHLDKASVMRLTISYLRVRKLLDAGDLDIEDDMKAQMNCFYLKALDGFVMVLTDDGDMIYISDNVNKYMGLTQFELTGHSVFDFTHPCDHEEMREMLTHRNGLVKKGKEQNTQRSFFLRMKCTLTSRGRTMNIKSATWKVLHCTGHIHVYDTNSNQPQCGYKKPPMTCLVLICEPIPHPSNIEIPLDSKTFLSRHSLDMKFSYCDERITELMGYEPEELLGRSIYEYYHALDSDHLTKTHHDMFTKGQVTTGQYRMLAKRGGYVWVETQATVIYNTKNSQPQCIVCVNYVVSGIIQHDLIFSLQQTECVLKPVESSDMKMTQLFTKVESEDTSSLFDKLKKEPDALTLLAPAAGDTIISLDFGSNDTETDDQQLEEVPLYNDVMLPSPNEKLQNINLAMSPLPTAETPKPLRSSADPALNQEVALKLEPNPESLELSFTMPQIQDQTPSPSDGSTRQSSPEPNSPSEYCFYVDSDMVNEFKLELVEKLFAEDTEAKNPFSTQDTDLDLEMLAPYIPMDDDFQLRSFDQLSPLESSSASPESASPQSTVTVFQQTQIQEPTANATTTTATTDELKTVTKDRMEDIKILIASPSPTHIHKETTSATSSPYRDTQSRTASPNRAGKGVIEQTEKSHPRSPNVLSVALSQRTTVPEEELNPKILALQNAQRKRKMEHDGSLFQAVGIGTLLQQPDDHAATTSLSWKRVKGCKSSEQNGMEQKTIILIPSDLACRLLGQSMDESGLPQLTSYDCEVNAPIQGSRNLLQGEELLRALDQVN
Summary of the method: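 Measures endogenous transcription-factor activity through cis-regulated reporter mRNA in HepG2. Cells dosed 24 h; transcripts quantified by RT-PCR with 6-FAM-labelled products separated by capillary electrophoresis; DMSO serves as negative control.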

[5] = target: Hepatocyte nuclear factor 6 (Homo sapiens) (UniProt Q9UBC0); experiment: ATG_HNF6_CIS: Attagene CIS-FACTORIAL HepG2 Assay for human Hepatocyte Nuclear Factor 6 (HNF6) (AID 2282952); settings: HepG2 Attagene cis-factorial HNF6 reporter transcription; actives raise or lower the signal
Hepatocyte nuclear factor 6 (Homo sapiens), sequence (Q9UBC0 whole entry, looked up): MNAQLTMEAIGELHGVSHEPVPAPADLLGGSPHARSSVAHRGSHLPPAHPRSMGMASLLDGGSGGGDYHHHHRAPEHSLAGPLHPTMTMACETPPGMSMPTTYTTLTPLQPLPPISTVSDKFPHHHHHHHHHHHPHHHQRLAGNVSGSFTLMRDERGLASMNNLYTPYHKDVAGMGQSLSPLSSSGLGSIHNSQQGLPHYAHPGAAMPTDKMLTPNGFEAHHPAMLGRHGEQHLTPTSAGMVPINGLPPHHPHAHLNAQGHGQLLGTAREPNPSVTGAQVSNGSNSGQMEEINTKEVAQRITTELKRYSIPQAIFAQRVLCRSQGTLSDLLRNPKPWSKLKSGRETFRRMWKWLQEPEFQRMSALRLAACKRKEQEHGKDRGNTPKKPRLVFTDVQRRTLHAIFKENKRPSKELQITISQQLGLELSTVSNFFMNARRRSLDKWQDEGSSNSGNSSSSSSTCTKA
Summary of the method: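 Endogenous factor activity read in transiently transfected HepG2 via promoter-regulated reporter transcripts. RNA harvested 24 h post-dosing, reverse-transcribed, PCR-amplified, FAM-labelled, HpaI-digested and resolved by capillary electrophoresis; fitted in both directions against DMSO.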

[6] = target: Heat shock factor protein 1 (Homo sapiens) (UniProt Q00613); experiment: ATG_HSE_CIS: Attagene CIS-FACTORIAL HepG2 Assay for human Heat Shock Transcription Factor 1 (HSE) (AID 2282953); settings: HepG2 HSE cis-reporter, Attagene RNA transcription; actives raise or lower the signal
Heat shock factor protein 1 (Homo sapiens), sequence (Q00613 whole entry, looked up): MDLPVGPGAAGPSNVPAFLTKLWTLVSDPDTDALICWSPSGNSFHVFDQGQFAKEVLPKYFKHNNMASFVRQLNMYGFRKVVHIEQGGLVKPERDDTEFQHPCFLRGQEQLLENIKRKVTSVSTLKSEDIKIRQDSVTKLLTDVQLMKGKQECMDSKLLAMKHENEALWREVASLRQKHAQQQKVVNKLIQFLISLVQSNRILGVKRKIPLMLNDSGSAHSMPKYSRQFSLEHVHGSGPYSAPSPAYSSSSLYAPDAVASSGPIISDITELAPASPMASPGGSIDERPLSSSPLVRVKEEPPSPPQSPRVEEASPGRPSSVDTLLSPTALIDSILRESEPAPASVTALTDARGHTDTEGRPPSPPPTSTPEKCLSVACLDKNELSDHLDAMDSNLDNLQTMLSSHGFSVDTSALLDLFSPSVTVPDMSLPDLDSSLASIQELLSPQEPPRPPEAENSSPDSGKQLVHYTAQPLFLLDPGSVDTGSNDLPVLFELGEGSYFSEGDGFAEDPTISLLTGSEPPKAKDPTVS
Summary of the method: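 Endogenous transcription factor activity in transiently transfected HepG2, read as reporter mRNA by RT-PCR with fluorescent capillary electrophoresis after 24 h. Gain or loss of signal fitted versus DMSO baseline.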

[7] = ATG_RORE_CIS: Attagene CIS-FACTORIAL HepG2 Assay for human RAR-related Orphan Receptor Element (RORE) (AID 2282959); settings: HepG2 Attagene cis-factorial RORE reporter, mRNA; actives raise or lower the signal
Summary of the method: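 Cells were HepG2 carrying transfected cis-regulated reporter constructs, dosed for 24 hours. Total RNA was reverse-transcribed and reporter cDNA amplified, fluorescently labeled and sized by capillary electrophoresis. Activity was fitted bidirectionally relative to DMSO.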

[8] = ATG_TA_CIS: Attagene CIS-FACTORIAL HepG2 Assay for human TA Basal Promoter (AID 2282964); settings: HepG2 Attagene CIS-factorial TA basal promoter reporter; actives raise or lower the signal
Summary of the method: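 Background-control readout: TA basal promoter reporter mRNA, fitted in both directions relative to DMSO. Measured by RT-PCR and capillary electrophoresis 24 hours after treating HepG2 human liver cells transiently carrying multiplexed cis-regulated reporter constructs.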

[9] = ATG_TCF_b_cat_CIS: Attagene CIS-FACTORIAL HepG2 Assay for human T-Cell-Factor with beta-catenin (TCF/b-cat) (AID 2282965); settings: HepG2 TCF/beta-catenin cis-reporter transcription, actives raise or lower the signal
Summary of the method: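 Using capillary electrophoresis as the read-out, labelled reporter cDNA fragments from transiently transfected HepG2 were sized and quantified. Exposure lasted 24 hours; activity in either direction was referenced to DMSO.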

[10] = ATG_TAL_CIS: Attagene CIS-FACTORIAL HepG2 Assay for human TAL Basal Promoter (AID 2282966); settings: HepG2 Attagene cis-factorial TAL promoter reporter; actives raise or lower the signal;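 note: background control endpoint measuring basal TAL promoter reporter mRNA not a specific factor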
Summary of the method: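 Background-control endpoint: basal TAL promoter reporter transcripts in transiently transfected HepG2, measured 24 h after dosing. Read-out by RT-PCR with fluorescent primer extension and capillary electrophoresis; gain or loss of signal fitted relative to DMSO.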

[11] = ATG_TGFb_CIS: Attagene CIS-FACTORIAL HepG2 Assay for human Transforming Growth Factor (TGF) (AID 2282967); settings: HepG2 Attagene CIS TGFb reporter, mRNA transcription; actives raise or lower the signal
Summary of the method: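 Endogenous TGFB1-linked transcription factor activity read as reporter mRNA via RT-PCR and capillary electrophoresis, 24 h after dosing transiently transfected HepG2 cells. Gain or loss of signal fitted relative to DMSO.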

[12] = ATG_VDRE_CIS: Attagene CIS-FACTORIAL HepG2 Assay for human Vitamin D Receptor Element (VDRE) (AID 2282968); settings: HepG2 VDRE cis-reporter transcription, actives raise or lower the signal
Summary of the method: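 Transfected HepG2 reporter cells, chemical treatment 24 h. RNA isolated, cDNA amplified with reporter-specific primers, products analysed by capillary electrophoresis. Endpoint fitted in both directions versus DMSO.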

[13] = target: Transcriptional activator Myb (Homo sapiens) (UniProt P10242); experiment: ATG_Myb_CIS: Attagene CIS-FACTORIAL HepG2 Assay for human Myeloblastosis (Myb) Proto-Oncogene Transcription Factor (AID 2282986); settings: HepG2 Attagene CIS-FACTORIAL Myb reporter transcription; actives raise or lower the signal
Transcriptional activator Myb (Homo sapiens), sequence (P10242 whole entry, looked up): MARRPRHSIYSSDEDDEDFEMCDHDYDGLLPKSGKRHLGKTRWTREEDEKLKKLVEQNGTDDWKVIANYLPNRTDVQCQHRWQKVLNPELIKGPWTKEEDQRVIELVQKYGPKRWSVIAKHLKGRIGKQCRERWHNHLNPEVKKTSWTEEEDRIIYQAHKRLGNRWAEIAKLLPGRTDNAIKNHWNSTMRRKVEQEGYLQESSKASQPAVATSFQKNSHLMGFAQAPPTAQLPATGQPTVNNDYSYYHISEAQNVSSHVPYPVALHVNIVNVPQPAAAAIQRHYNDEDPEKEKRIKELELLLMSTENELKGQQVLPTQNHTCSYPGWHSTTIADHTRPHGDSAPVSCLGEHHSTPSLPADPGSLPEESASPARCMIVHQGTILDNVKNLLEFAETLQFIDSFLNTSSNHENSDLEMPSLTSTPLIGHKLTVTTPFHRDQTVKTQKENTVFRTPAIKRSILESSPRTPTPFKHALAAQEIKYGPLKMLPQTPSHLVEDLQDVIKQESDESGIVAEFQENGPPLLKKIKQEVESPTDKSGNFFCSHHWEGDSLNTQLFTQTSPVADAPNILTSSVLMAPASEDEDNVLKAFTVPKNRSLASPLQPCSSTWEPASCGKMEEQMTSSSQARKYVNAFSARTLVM
Summary of the method: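 Steps: transfect HepG2 with cis-regulated reporter units; dose with chemical for 24 h; isolate RNA, reverse-transcribe, PCR-amplify and FAM-label reporter sequences; digest with HpaI; resolve by capillary electrophoresis. Activity fitted in both directions relative to DMSO.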

[14] = target: Myc proto-oncogene protein (Homo sapiens) (UniProt P01106); experiment: ATG_Myc_CIS: Attagene CIS-FACTORIAL HepG2 Assay for human Myelocytomatosis (Myc) Proto-Oncogene Transcription Factor (AID 2282990); settings: HepG2, Attagene cis-reporter transcription factor activity; actives raise or lower the signal
Myc proto-oncogene protein (Homo sapiens), sequence (P01106 whole entry, looked up): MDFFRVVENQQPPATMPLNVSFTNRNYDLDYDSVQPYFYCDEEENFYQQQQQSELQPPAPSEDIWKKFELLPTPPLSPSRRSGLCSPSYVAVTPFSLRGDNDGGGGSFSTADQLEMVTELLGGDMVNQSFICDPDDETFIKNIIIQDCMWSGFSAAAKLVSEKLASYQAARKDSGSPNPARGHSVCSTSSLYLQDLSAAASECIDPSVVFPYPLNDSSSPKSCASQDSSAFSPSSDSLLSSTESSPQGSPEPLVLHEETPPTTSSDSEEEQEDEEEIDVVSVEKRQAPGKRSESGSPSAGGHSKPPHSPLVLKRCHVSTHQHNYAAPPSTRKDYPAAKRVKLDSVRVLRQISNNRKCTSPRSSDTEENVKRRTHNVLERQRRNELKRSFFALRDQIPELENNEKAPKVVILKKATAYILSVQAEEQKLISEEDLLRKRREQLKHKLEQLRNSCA
Summary of the method: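 Multiplexed cis-reporter transcription in HepG2 cells after 24 h chemical treatment. Reporter mRNA measured by RT-PCR and capillary electrophoresis fluorescence; activity fitted bidirectionally against DMSO control.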

[15] = ATG_NF_kB_CIS: Attagene CIS-FACTORIAL HepG2 Assay for human Nuclear Factor Kappa B (NF-kB) (AID 2282991); settings: HepG2 Attagene cis-factorial NF-kB reporter mRNA; actives raise or lower the signal
Summary of the method: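 Endogenous transcription factor activity in HepG2 was captured via cis-regulated reporter constructs; after 24 h dosing, reporter mRNA was reverse-transcribed, amplified, fluorescently labelled and sized by capillary electrophoresis, with activity fitted bidirectionally relative to DMSO.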

[16] = ATG_NRF2_ARE_CIS: Attagene CIS-FACTORIAL HepG2 Assay for human Nuclear Factor Erythroid 2 Related Factor 2 (NFR2) response to Antioxidant Response Elements (ARE) (AID 2282992); settings: HepG2 Attagene ARE/NRF2 reporter, transcription factor activity; actives raise or lower the signal
Summary of the method: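 Fluorescence intensity of reporter-specific cDNA fragments, separated by capillary electrophoresis, reflects mRNA induction in transfected HepG2 cells at 24 h. Activity is fitted bidirectionally, DMSO serving as baseline.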

[17] = ATG_Oct_MLP_CIS: Attagene CIS-FACTORIAL HepG2 Assay for human Octamer-Binding Transcription Factor (Oct) (AID 2282993); settings: HepG2 Attagene cis-factorial Oct reporter, mRNA; actives raise or lower the signal
Summary of the method: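 Readout is reporter transcript level from RT-PCR with fluorescent primer extension and capillary electrophoresis, fitted in both directions against DMSO. Transfected HepG2 reporter units report endogenous factor activity after 24 h dosing.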

[18] = target: Cellular tumor antigen p53 (Homo sapiens) (UniProt P04637); experiment: ATG_p53_CIS: Attagene CIS-FACTORIAL HepG2 Assay for human p53 Transcription Factor (AID 2282994); settings: HepG2 p53 cis-element reporter, Attagene mRNA; actives raise or lower the signal
Cellular tumor antigen p53 (Homo sapiens), sequence (P04637 whole entry, looked up): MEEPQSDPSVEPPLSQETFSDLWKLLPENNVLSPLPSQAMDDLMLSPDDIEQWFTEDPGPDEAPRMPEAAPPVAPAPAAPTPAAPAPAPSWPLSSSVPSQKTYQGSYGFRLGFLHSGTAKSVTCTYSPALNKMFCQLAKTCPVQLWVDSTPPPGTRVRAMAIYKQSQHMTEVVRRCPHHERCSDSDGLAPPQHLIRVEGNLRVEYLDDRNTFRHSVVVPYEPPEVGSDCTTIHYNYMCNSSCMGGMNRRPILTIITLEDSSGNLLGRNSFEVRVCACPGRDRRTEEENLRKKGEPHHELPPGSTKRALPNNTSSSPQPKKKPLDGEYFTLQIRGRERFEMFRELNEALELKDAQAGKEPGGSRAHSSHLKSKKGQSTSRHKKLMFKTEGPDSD
Summary of the method: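 Transiently transfected HepG2 (multiple cis reporter transcription units); exposure 24 h; reporter RNA via RT-PCR, 6-FAM extension, 2 h HpaI digest at 37 C, CE detection; DMSO baseline.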

[19] = ATG_XTT_Cytotoxicity: Cytotoxicity Assessment in the Attagene TRANS-FACTORIAL HepG2 Assay (AID 2283584; active = hit-call score of the fitted dose curve at least 0.9, where 1 is the maximum;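 for AC50: cells exposed to compound for 24 h before reading; active means loss of viability signal versus DMSO baseline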)
Summary of the method: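 Viability endpoint from XTT after 24 h chemical exposure of reporter-transfected human HepG2 liver cells; signal loss fitted relative to DMSO negative control.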

[20] = ATG_M_32_TRANS: Attagene TRANS-FACTORIAL HepG2 Assay for M32 Transcription Factor (Internal Marker) (AID 2282984; active = hit-call score of the fitted dose curve at least 0.9, where 1 is the maximum); settings: HepG2 Attagene TRANS M32 internal marker reporter
Summary of the method: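 Fluorescence-detected mRNA induction, HepG2 liver cells, 24 h after dosing. Multiple GAL4-UAS reporter units introduced by transient transfection; background-control endpoint analysed for gain of signal against DMSO.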

Measured: AC50

ClCC(Cl)Cl
inactive: [1] | [2] | [3] | [4] | [5] | [6] | [7] | [8] | [9] | [10] | [11] | [12] | [13] | [14] | [15] | [16] | [17] | [18] | [19]

CCCC=NO
inactive: [1] | [2] | [3] | [4] | [6] | [7] | [8] | [9] | [10] | [11] | [12] | [20] | [13] | [14] | [16] | [17] | [18] | [19]

O=C=Nc1ccccc1
active: [3] 9.05 µM
inactive: [1] | [2] | [4] | [5] | [6] | [8] | [9] | [10] | [11] | [12] | [13] | [14] | [15] | [16] | [17] | [19]

Cc1ccc(N(SC(F)(Cl)Cl)S(=O)(=O)N(C)C)cc1
active: [2] 15.8 µM | [4] 11.1 µM | [6] 16.5 µM | [9] 16.6 µM | [12] 14.4 µM | [14] 20.3 µM | [16] 13.9 µM | [17] 17.7 µM | [19] 38.7 µM
inactive: [1] | [3] | [8] | [10] | [11] | [20] | [13] | [15] | [18]

CSc1nc(N=[N+]=[N-])nc(NC(C)C)n1
active: [2] 52.8 µM | [16] 100 µM
inactive: [1] | [3] | [4] | [6] | [7] | [8] | [9] | [11] | [12] | [20] | [13] | [14] | [15] | [17] | [18] | [19]

COC(=O)c1ccccc1S(=O)(=O)NC(=O)Nc1nc(C)cc(C)n1
inactive: [1] | [2] | [3] | [4] | [8] | [9] | [10] | [11] | [12] | [20] | [13] | [14] | [15] | [16] | [17]

CC1CCCC1.[C-]#[O+].[C-]#[O+].[C-]#[O+].[Mn]
active: [3] 12.5 µM
inactive: [1] | [2] | [4] | [5] | [6] | [7] | [8] | [9] | [10] | [11] | [12] | [20] | [13] | [14] | [15] | [16] | [17] | [18] | [19]

O=C1Nc2ccc(Cl)cc2C(c2ccccc2)=NC1O (stereo unspecified)
active: [9] 28.9 µM
inactive: [1] | [2] | [3] | [4] | [6] | [7] | [8] | [11] | [12] | [13] | [14] | [17] | [18] | [19]

N#Cc1cc(I)c(O)c(I)c1
inactive: [1] | [2] | [3] | [4] | [6] | [7] | [8] | [9] | [10] | [11] | [20] | [13] | [14] | [15] | [18] | [19]
active: [12] 30.8 µM | [16] 28.3 µM | [17] 39.3 µM

C=CC(=O)OC
inactive: [1] | [2] | [3] | [4] | [5] | [6] | [7] | [8] | [9] | [10] | [11] | [12] | [20] | [13] | [14] | [15] | [16] | [17] | [18] | [19]

Cc1ccc(OP(=O)(Oc2ccc(C)cc2)Oc2ccc(C)cc2)cc1 (tested in a mixture with another compound)
active: [12] 2.35 µM
inactive: [1] | [2] | [3] | [4] | [8] | [9] | [10] | [11] | [13] | [14] | [16] | [17] | [18] | [19]

COc1cc(OC)nc(Oc2cccc(Oc3nc(OC)cc(OC)n3)c2C(=O)O)n1
active: [3] 57.5 µM
inactive: [1] | [2] | [4] | [6] | [7] | [8] | [9] | [10] | [11] | [12] | [20] | [13] | [14] | [15] | [16] | [17] | [18]

Nc1ccc([N+](=O)[O-])cc1N
inactive: [1] | [2] | [4] | [5] | [6] | [7] | [8] | [9] | [10] | [11] | [12] | [20] | [13] | [14] | [17] | [18] | [19]
active: [3] 24.7 µM | [16] 7.53 µM
